Sampled rows, rich in hits. Any-hit rate of the full collection: about 10%.
BAZ2B block – BAZ2B (human) inhibition; Q9UIF8; AlphaScreen BAZ2B-H3K14Ac peptide displacement; Potency, µM (titrated, usually from 114 µM), without a hit: at the highest dose activity change, negative = inhibition, actives largely listed as inhibitors; 4.4% of 360,000 active; AID 504333; further: on the % scale 0 is the no-effect control and ±100 the full control effect; nearly all actives have a fitted effect of over 60% in size
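AlphaScreen luminescence quantifies BAZ2B engagement of H3K14Ac peptide; the protein and biotinylated peptide are both at 50 nM final, buffer PBS pH 7.4 with 0.01% Tween-20, all steps at room temperature.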
JMJD2A Tudor inh – blocks the human JMJD2A Tudor domain | AID 504339 | AlphaScreen JMJD2A-Tudor / H3K4me3 peptide binding | 4.4% of 390,000 active | O75164 | Potency, µM (titrated, usually from 114 µM), inactives show at the top dose activity change, negative = inhibition, usual class: inhibitors; further: on the % scale 0 is the no-effect control and ±100 the full control effect; nearly all actives have a fitted effect of over 50% in size
G9a block – G9a (human) methyltransferase inhibition. Potency, µM (titrated, usually from 102 µM), for the others: top-dose activity, negative = inhibition, hits mostly inhibitors. AID 504332. 8.8% of 350,000 active. G9a H3K9 monomethylation, AlphaScreen, 2 h. Q96KQ7; further: on the % scale 0 is the no-effect control and ±100 the full control effect; nearly all actives have a fitted effect of over 75% in size
Target sequence (Q96KQ7 913-1193 limits assumed): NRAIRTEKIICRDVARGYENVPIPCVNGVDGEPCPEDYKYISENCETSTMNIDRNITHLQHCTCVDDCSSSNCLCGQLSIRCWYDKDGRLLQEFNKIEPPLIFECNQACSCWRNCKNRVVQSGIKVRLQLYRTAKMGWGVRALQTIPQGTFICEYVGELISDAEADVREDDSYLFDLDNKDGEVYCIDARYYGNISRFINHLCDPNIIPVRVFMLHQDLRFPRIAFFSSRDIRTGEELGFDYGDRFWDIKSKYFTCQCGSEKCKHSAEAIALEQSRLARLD
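AlphaScreen detection with an anti-monomethyl H3K9 antibody quantified product after a 2 h room-temperature reaction containing 500 nM biotinylated H3K9 peptide, 20 µM SAM and 20 nM enzyme, which had been preincubated 15 min with compound.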
GLS inhibitor – blocks human kidney-isoform glutaminase activity; O94925; GLS enzymatic activity, qHTS titration; Potency, µM (titrated, usually from 45.5 µM), for the others: at the highest dose activity change, negative = inhibition, most hits filed as inhibitors; 0.21% of 410,000 active; further: on the % scale 0 is the no-effect control and ±100 the full control effect
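Assay buffer: 45 mM KH2PO4 pH 8.2, 0.02% Tween-20. hKGA acts on L-glutamine (1 mM solution added); product glutamate is reported by an oxidase/peroxidase Amplex Red coupling, with fluorescence taken at baseline and 30 min.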
HP1b binding inh – blocks HP1-beta chromodomain binding to methylated histone tails; P83916; AlphaScreen HP1-beta / biotin-H3K9me3 peptide binding; 0.56% of 390,000 active; Potency, µM (top dose mostly 114 µM), for inactives: at the highest dose activity change, negative = inhibition, actives largely listed as inhibitors; further: nearly all actives have a fitted effect of over 70% in size
Target sequence (P83916 whole entry, looked up): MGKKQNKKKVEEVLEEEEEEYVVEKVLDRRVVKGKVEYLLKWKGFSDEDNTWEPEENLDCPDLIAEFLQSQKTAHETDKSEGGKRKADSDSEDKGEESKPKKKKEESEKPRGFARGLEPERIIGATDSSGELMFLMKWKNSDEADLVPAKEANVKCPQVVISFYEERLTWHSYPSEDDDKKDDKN
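AlphaScreen: HP1-beta (50 nM) preformed 30 min with biotin-H3(1-18)K9me3 peptide (50 nM) in PBS pH 7.4, 0.01% Tween-20. Compound added for 30 min at RT, then streptavidin donor/nickel chelate acceptor beads (10 ug/mL) for 30 min.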
Numbers without * were called inactive; ? = inconclusive; · = no result given; [ ] = remark or other dose. The call rests on the fitted dose curve; in most records, active means well fitted curve in the direction sought with a large enough effect; inconclusive means small, poorly fitted or top-dose-only effect, or another doubt; inactive means no such curve, though single readings can be large; an effect the other way counts as inactive or inconclusive. Potency means the concentration at half of the fitted maximal effect.

SMILES	BAZ2B block	JMJD2A Tudor inh	G9a block	GLS inhibitor	HP1b binding inh
O=C(COc1ccc([N+](=O)[O-])cc1)NNC(=S)NC(=O)c1ccc(Br)cc1	1.5%	50.1µM*	2.82µM*	37.7%	?
O=C(CCl)N(O)c1ccc(C=Cc2ccccc2)cc1	·	-13.2%	·	7.1%	27.6%
CC(OC(=O)c1cccc(S(=O)(=O)N2CCCCCC2)c1)C(=O)Nc1ccc(S(N)(=O)=O)cc1 (centres undefined)	-3.6%	-17.9%	50.1µM*	3.6%	5.6%
O=C(Oc1c(CN2CCOCC2)cc(Cl)c2cccnc12)c1ccc(F)cc1	20µM*	22.4µM*	6.7%[59 µM]	-8.3%	-2.1%
Fc1cc2[nH]c(=S)[nH]c2c(Br)c1N1CCSCC1	-25.5%	-24.6%	10µM*	4.4%	?
C=CCOc1c(Br)cc(CNn2c(C)n[nH]c2=S)cc1OC	-30.4%	89.1µM*	11.2µM*	38.4%	?
COC(=O)c1ccc(OCCCCN2CC(C)OC(C)C2)cc1 (centres undefined)	79.4µM*	11.2µM*	2.82µM*	-1.4%	?
O=C(Oc1ccc(Oc2ccccc2)cc1)N1CCC(O)CC1	-1.5%	-10.5%	7.3%[12.7 µM]	-7.5%	41.3%
COc1ccc(C(=O)Nc2cc(C(=O)c3ccccc3)c(C)oc2=O)cc1	?	?	8.91µM*	6.2%	?
Cn1c(=O)[nH]c(=O)c2c1nc(N/N=C/C(Br)=C/c1ccccc1)n2CCO	?	?	·	1.8%	24.1%
COc1ccc(CCNC(=S)NC2CCN(Cc3ccccc3)CC2)cc1	-19.6%	-17.4%	25.1µM*	-6.4%	-0.9%
O=C(Nc1nnc(C2=COCCO2)o1)c1ccc(F)cc1	22.4µM*	56.2µM*	·	3.2%	39.6%
COc1ccc(/C=N\Nc2ccccc2[N+](=O)[O-])c(C(=O)O)c1OC	?	0.0%[11.4 µM]	·	14.5%	1.0%
CSC[C@H]1CN(c2ccccc2)C(=O)[C@@H]1CC(=O)Nc1ccccc1	·	·	·	-1.9%	·
O=c1c(-c2ccc(F)cc2)nc2cnc(N3CCNCC3)nc2n1Cc1ccc(F)cc1	·	·	8.2%[0.501 µM]	·	·
CCOc1ccccc1NC(=O)COC(=O)C12CC3CC(CC(O)(C3)C1)C2	6.4%	-8.3%	?	-2.6%	28.2%
COCCCN=C(c1ccco1)n1c(=S)nc(-c2ccco2)n(CCCOC)c1=S	?	56.2µM*	7.94µM*	10.9%	22.4µM*
CCN(CC)Cc1cc(C(=O)O)c(C)o1	-10.8%	-3.5%	0.0%	2.6%	52.1%
O=C(c1ccc(Cl)c(S(=O)(=O)N2CCCC2)c1)N1CCN(c2ccc(F)cc2)CC1	56.2µM*	?	44.7µM*	7.5%	-14.0%
CCC(=O)N1CCN(c2ccc(NC(=O)COc3ccccc3Cl)cc2)CC1	-7.8%	-25.0%	15.8µM*	20.9%	26.3%
O=c1oc2cc(OCc3ccc(F)cc3F)ccc2cc1-c1ccc2ccccc2n1	-24.6%	·	15.1%	·	·
CCOC(=O)Cc1cc(=O)n2[nH]c(-c3ccc(Cl)cc3)cc2n1	-4.5%	-8.1%	4.7%	1.7%	31.3%
O=C(CN1CCOCC1)Nc1cc(C(F)(F)F)ccc1Cl	6.1%	?	28.0%	-14.2%	-12.5%
O=C(O)c1c[nH]c2c([N+](=O)[O-])cccc2c1=O	·	20µM*	·	136.4%	79.4µM*
CC(=O)N1CC(=O)N(c2ccccc2)C1=O	-2.5%	-12.6%	35.2%	0.8%	22.6%
SMILES	BAZ2B block	JMJD2A Tudor inh	G9a block	GLS inhibitor	HP1b binding inh
Cc1cc(SCC(=O)c2cccc([N+](=O)[O-])c2)nc(=O)[nH]1	?	?	28.2µM*	-1.1%	?
COCCNC(=O)c1ccc(CN2CCC(Cc3ccccc3)CC2)cc1	?	-2.8%	1.0%	-0.3%	35.2%
Cc1ccc(C(=O)COC(=O)CCN2C(=O)C3C4CCC(C4)C3C2=O)cc1[N+](=O)[O-] (centres undefined)	7.7%	-20.0%	3.8%	0.1%	13.7%
O=C(NC(=S)N1CCN(c2ccccc2)CC1)c1ccccc1	-26.2%	·	1.4%	·	·
N#Cc1nc(Nc2cc(F)cc(F)c2)nc(NC2CCCC2)n1	·	-11.6%	·	·	·
Cc1ccc(C2C3=C(CCCC3=O)Nc3[nH]c(=S)[nH]c(=O)c32)cc1 (centres undefined)	79.4µM*	10µM*	-50.2%[2.33 µM]	?	-32.5%
COc1ccc(C(NC(=O)C2CCN(CCOc3ccc(Cl)cc3Cl)CC2)c2cccs2)cc1 (centres undefined)	·	·	·	18.1%	·
COc1ccccc1N1CCN(C(=O)Cc2cccs2)CC1	0.7%	-12.6%	-1.6%[2.33 µM]	-1.4%	16.1%
Cc1cccc(OC(=O)CSc2nnc(-c3ccc4c(c3)OCO4)o2)c1C	-0.4%	-5.3%	-35.0%[59 µM]	-6.7%	30.9%
CCn1ncc(Br)c1C(=O)Nc1c(C)nn(Cc2c(F)c(F)c(F)c(F)c2F)c1C	-3.2%	-7.6%	3.5%	-3.2%	29.2%
COC(=O)CSc1nc(N)c(C#N)c(-c2ccc(O)cc2)c1C#N	-6.3%	-16.4%	-2.3%	11.2µM*	42.3%
Cc1ccc2sc(N(CCCN(C)C)C(=O)CCS(=O)(=O)c3ccccc3)nc2c1C	-30.9%	-1.0%	15.8µM*	2.2%	48.4%
COc1ccc2[nH]c(=O)c(C(c3nnnn3CC3CCCO3)N3CCc4ccccc4C3)cc2c1 (centres undefined)	-38.6%	-15.7%	?	-5.6%	38.1%
Cc1cccc2c1-c1sc(C(=O)N(C)c3cccc(C(F)(F)F)c3)cc1CO2	61.0%	98.9%	133.4%[59 µM]	-14.3%	154.2%
O=C1NC(=Nc2ccccc2)/C(=C/c2ccco2)S1	50.1µM*	-29.4%	11.2µM*	5.4%	21.9%
C[C@H]1CN([C@@H](C)CO)C(=O)c2cc(Br)cnc2O[C@H]1CN(C)C(=O)C1CCC1	·	·	·	-13.6%	·
CCOc1ccc(N(C)S(=O)(=O)c2ccc3c(c2)C(C)(C)C(=O)N3C)cc1	6.7%	7.1%	9.4%[59 µM]	2.1%	26.3%
CCOc1cc(C2C(C(=O)OC)=C(C)NC3=C2C(=O)c2ccccc23)cc(Br)c1OCC (centres undefined)	10µM*	12.6µM*	10µM*	36.2%	-26.4%
Cc1ccc([N+](=O)[O-])cc1N=C(c1ccc([N+](=O)[O-])cc1)N1CCOCC1	?	79.4µM*	-18.8%[59 µM]	-12.4%	?
CNc1nc(-c2ccc3c(c2)CCN3C(=O)CC(C)(C)C)c(C)s1	9.5%	-33.0%	-1.5%	1.3%	-12.7%
COc1cccc(-c2nc(CS(=O)CC(=O)NCc3ccc4c(c3)OCO4)c(C)o2)c1 (centres undefined)	-29.3%	-23.8%	50.1µM*	5.8%	15.2%
COc1ccc(C(=O)Nc2ccc(CN3CCOCC3)cc2)cc1Br	-2.3%	-10.6%	-8.8%[59 µM]	-0.3%	38.8%
O=C1OC(c2ccc(Cl)cc2)=N/C1=C\C=C\c1ccco1	·	?	14.1µM*	0.2%	-10.0%
Cc1nc(C(Cl)(Cl)Cl)nc2[nH]ccc(=O)c12	-29.6%	11.2µM*	-8.2%	?	-9.9%

Screens as filed in PubChem BioAssay.
